Screens (PubChem)
Many of the other results were omitted from the sample, so hits are more common in it than they were.
Tg IFNy HTS: inhibitors of Toxoplasma gondii growth with IFN-gamma; Toxoplasma gondii growth in IFN-gamma-treated host cells; hits give low values; activity change, negative = inhibition, % (test concentration not listed); hit rate 3.8% among 69,000; AID 1259416; in the data active = activity change below about -70%, passing the limit was not always enough;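 note: host cells are HeLa cells infected with Toxoplasma gondii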
* hit, by the source's call; ! = a repeat was not active.

SMILES	Tg IFNy HTS
CCCN1C(=O)CCc2cc(NS(=O)(=O)c3ccc(C(F)(F)F)cc3)ccc21	-82*
Cn1nccc1-c1nc(NCc2ccccn2)ncc1-c1ccsc1	-93*
CNC(=O)C1(Cc2cccc(-c3cccs3)c2)CCN(C(=O)c2ccccc2OC)CC1	-27
Cc1ccccc1C(=O)O/N=C1\C(=O)c2ccccc2-c2ccccc21	-86*
Cc1ccc(NC(=O)c2c(O)c3cccnc3n(-c3cccc(F)c3)c2=O)c(C)c1	-33
COC(=O)CNC(=O)N1CCCCC1c1cccc(F)c1 (stereo not given)	-3
COc1ccc(COc2cc3oc(=O)c4cc(C(C)O)ccc4c3cc2OC)cc1 (stereo not given)	-6
Cc1cccc(C(=O)Nc2ccc(-c3nc(Cn4nc(C)c(C)c4C)c(C)o3)cc2)c1	-91*
Cc1oc(-c2ccc(NC(=O)c3ccc(Cl)s3)cc2)nc1Cn1cccn1	63
CCN(CC)C(=O)Cn1nc2c(C)cc3ccc(OC)cc3n2c1=O	-9
CCc1ccc(S(=O)(=O)Nc2ccc(-c3nc(-c4ccc(C)cc4C)co3)cc2)cc1	-68
CCc1nc(CNC(=O)c2ccc(OCC(=O)N3CCCCC3)cc2)no1	5
CCc1ccc(NC(=S)Nc2ccc(Cl)cc2C(=O)c2ccccc2)cc1	-96*
Cc1[nH]cnc1-c1nccn1Cc1ccc2sccc2c1	13
CS(=O)(=O)c1ccc(-c2nc(-c3ccc(F)cc3)c(-c3ccncc3)[nH]2)cc1	11
COC(=O)[C@H]1[C@H]2C[C@@H]3c4[nH]c5ccccc5c4CCN3C[C@H]2C[C@@H](OC(=O)c2cc(OC)c(OC)c(OC)c2)[C@@H]1OC	-13
CCn1c(C2CCN(C(=O)c3nc(C(C)C)cs3)CC2)n[nH]c1=O	1
Cc1ccc(NC(=O)C(=O)NCCc2sc(-c3cccc(F)c3)nc2C)cc1	7
O=C(O)c1ccccc1Nc1ccccc1	-13
CCOCC(=O)N1CCOCC1c1csc(C)n1 (stereo not given)	7
Cc1ccc2cc(CN3CCN(Cc4cccc(F)c4)CC3)c(=O)[nH]c2c1	4
CN(C)CCN1C(=O)CC2(CCN(c3ncccn3)CC2)c2ccccc21	-3
COC(=O)c1c(NCc2ccc(SC)cc2)c2cccc(Cl)c2[nH]c1=O	-79*
CCN1CCC2(CC1)OC(=O)C(C)=C2C(=O)Nc1cccc(Cl)c1	159
O=C(c1cccnc1)N1CCc2c([nH]c3ccccc23)C1c1ccc(Cl)cc1 (stereo not given)	-114*
SMILES	Tg IFNy HTS
CCn1nc(CC(C)C)cc1C(=O)N1CC(c2ccncc2)C1	-50
C=CCOCC12CCCOC1CCN(S(=O)(=O)c1cn(C)cn1)C2 (stereo not given)	4
COC1CCC(C(=O)N2CCN(C)C(=O)C2Cc2cccc(-c3ccccc3C)c2)CC1 (stereo not given)	5
O=C(NCc1cccnc1)[C@@]12COC[C@@H]1CN(c1ncc(F)cn1)C2	81
Cc1nc(Cn2nc(C3CCNCC3)n(Cc3ccccc3)c2=O)cs1	26
Cc1cccc(CN2CCN(Cc3cnc(N4CCCCC4)nc3)CC2)c1	4
O=C(Cc1ccccc1)Nc1nccs1	-4
Cc1ccc(C(=O)N2C[C@H]3CCC[C@]3(COCc3ccccn3)C2)s1	4
CCC[C@H]1C[C@H]1C(=O)N1CCOc2c(O)cc(-c3cccc(Cl)c3)cc2C1	-68
CSc1ccc(C2c3[nH]c4ccccc4c3CCN2C(=O)c2ccc(F)cc2)cc1 (stereo not given)	-42
CNC(=O)c1cc(Oc2ccc(NC(=O)Nc3ccc(Cl)c(C(F)(F)F)c3)cc2)ccn1	-80*
c1coc(-c2nnc3n2C2(CCCC2)Cc2ccccc2-3)c1	40
CCOC(=O)c1cnc2oc3ccc(O)cc3c2c1-c1ccccc1	14
O=c1[nH]c(CN2CCCC3(CCCCC3)C2)nc2c1C1(CCCCC1)Cc1ccccc1-2	-81*
CCOCC(=O)N1C[C@@H]2COC[C@]2(COCC2CCOCC2)C1	0
Cc1cc(C(=O)N2CCCC(COc3ccc(F)cc3)C2)c2cnn(C(C)C)c2n1 (stereo not given)	2
Cn1cc(N2CC3(CCN(S(C)(=O)=O)C3)CC2=O)cn1 (stereo not given)	12
CCN1c2cc(C)ccc2-n2cccc2C12CCN(C(=O)NCC(=O)OC)CC2	67
O=C(CC1(C(=O)O)CCCC1)N1CCCC1	-6
COc1ccc(NC(=O)Cn2ncc3c(N4CCN(c5ccccn5)CC4)ncnc32)cc1Cl	120
Cc1cc(C)c2[nH]c(C)c(CC(=O)N(C)C(c3ccccn3)C3CC3)c2c1 (stereo not given)	1
Cc1cc(C)cc(NC(=O)N2CCc3nc(-c4ccccc4)sc3C2)c1	23
CCC(C(=O)NCc1cccnc1)n1cc(C(C)=O)c2ccccc21 (stereo not given)	-63
COCC(=O)N1CC2CN(C(=O)c3cscn3)CC2C1 (stereo not given)	91
O=c1cccnn1CC1CN(c2ncccn2)Cc2nccn2C1 (stereo not given)	4
Cc1cccc(CN2C[C@H]3[C@H](C(=O)Nc4ccccc4)CCS(=O)(=O)[C@H]3C2)c1	-115*
